In all, about 5,500 compounds went through this assay and about 2,000 (36%) were called active. Inconclusive results (about 18%) are left out. No stated cut-off is given here; in the data, active means normalized growth mostly below about 0.91 (no sharp cut-off); inconclusive means no clear call, values can overlap the other calls; inactive means mostly above about 0.92. This is one part of the list.
Assay: chemical genetic growth profiling, strain panel (AID 1159580);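 further: tested at 20 µM; growth read once vehicle control cultures reached saturation at 30 °C; 1 = growth at the plate median or of vehicle wells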
Conditions: growth OD

Measured: normalized growth

C[C@H]1[C@H](C)CC[C@]2(C(=O)O)CC[C@]3(C)C(=CCC4[C@@]5(C)C[C@@H](O)[C@H](O)[C@@](C)(CO)C5[C@H](O)C[C@]43C)[C@H]12 (stereo partly drawn)
inactive: S. cerevisiae deletion strains, locus YJR066W, strain TOR1, stronger effect = lower value 0.909 | S. cerevisiae deletion strains, locus YKL160W, strain elf1, stronger effect = lower value 0.958 | S. cerevisiae deletion strains, locus YKR026C, strain gcn3, stronger effect = lower value 0.962 | S. cerevisiae deletion strains, locus YKR091W, strain srl3, stronger effect = lower value 0.965 | S. cerevisiae deletion strains, locus YLL001W, strain dnm1, stronger effect = lower value 0.964 | S. cerevisiae deletion strains, locus YLL026W, stronger effect = lower value 0.97 | S. cerevisiae deletion strains, locus YLL041C, strain sdh2, stronger effect = lower value 0.966 | S. cerevisiae deletion strains, locus YLR027C, strain aat2, stronger effect = lower value 0.96 | S. cerevisiae deletion strains, locus YLR039C, strain RIC1, stronger effect = lower value 0.799 | S. cerevisiae deletion strains, locus YLR058C, strain SHM2, stronger effect = lower value 0.993 | S. cerevisiae deletion strains, locus YLR102C, strain apc9, stronger effect = lower value 0.976 | S. cerevisiae deletion strains, locus YLR221C, strain rsa3, stronger effect = lower value 0.922 | S. cerevisiae deletion strains, locus YLR258W, strain gsy2, stronger effect = lower value 0.968 | S. cerevisiae deletion strains, locus YLR262C, strain YPT6 (second series), stronger effect = lower value 0.919 | S. cerevisiae deletion strains, locus YLR262C, strain YPT6, stronger effect = lower value 0.872 | S. cerevisiae deletion strains, locus YLR268W, strain sec22, stronger effect = lower value 0.932 | S. cerevisiae deletion strains, locus YLR320W, strain mms22, stronger effect = lower value 0.928 | S. cerevisiae deletion strains, locus YLR330W, strain CHS5, stronger effect = lower value 0.958 | S. cerevisiae deletion strains, locus YLR342W, strain FKS1 (second series), stronger effect = lower value 0.915 | S. cerevisiae deletion strains, locus YLR342W, strain FKS1, stronger effect = lower value 0.982 | S. cerevisiae deletion strains, locus YLR357W, strain rsc2, stronger effect = lower value 0.921 | S. cerevisiae deletion strains, locus YLR370C, strain arc18, stronger effect = lower value 0.967 | S. cerevisiae deletion strains, locus YLR371W, strain rom2, stronger effect = lower value 0.921 | S. cerevisiae deletion strains, locus YLR384C, strain iki3, stronger effect = lower value 0.964 | S. cerevisiae deletion strains, locus YLR418C, strain cdc73, stronger effect = lower value 0.901 | S. cerevisiae deletion strains, locus YML016C, strain PPZ1, stronger effect = lower value 0.99 | S. cerevisiae deletion strains, locus YML032C, strain rad52, stronger effect = lower value 0.959 | S. cerevisiae deletion strains, locus YML120C, strain ndi1, stronger effect = lower value 0.951 | S. cerevisiae deletion strains, locus YML124C, strain tub3, stronger effect = lower value 0.963 | S. cerevisiae deletion strains, locus YMR058W, strain fet3, stronger effect = lower value 0.972 | S. cerevisiae deletion strains, locus YMR078C, strain ctf18, stronger effect = lower value 0.979 | S. cerevisiae deletion strains, locus YMR125W, strain sto1, stronger effect = lower value 0.966 | S. cerevisiae deletion strains, locus YMR129W, stronger effect = lower value 0.962 | S. cerevisiae deletion strains, locus YMR205C, strain PFK2, stronger effect = lower value 0.909 | S. cerevisiae deletion strains, locus YMR223W, strain ubp8, stronger effect = lower value 0.905 | S. cerevisiae deletion strains, locus YMR231W, strain pep5, stronger effect = lower value 0.978 | S. cerevisiae deletion strains, locus YMR307W, strain GAS1, stronger effect = lower value 0.6 | S. cerevisiae deletion strains, locus YNL067W, strain RPL9B, stronger effect = lower value 0.942 | S. cerevisiae deletion strains, locus YNL071W, strain lat1, stronger effect = lower value 0.973 | S. cerevisiae deletion strains, locus YNL183C, strain NPR1, stronger effect = lower value 0.905 | S. cerevisiae deletion strains, locus YNL209W, strain ssb2, stronger effect = lower value 0.961 | S. cerevisiae deletion strains, locus YNL233W, strain BNI4, stronger effect = lower value 0.927 | S. cerevisiae deletion strains, locus YNL248C, strain rpa49, stronger effect = lower value 0.964 | S. cerevisiae deletion strains, locus YNL250W, strain rad50, stronger effect = lower value 0.98 | S. cerevisiae deletion strains, locus YNL307C, strain MCK1, stronger effect = lower value 0.994 | S. cerevisiae deletion strains, locus YNL322C, strain KRE1 (second series), stronger effect = lower value 0.98 | S. cerevisiae deletion strains, locus YNL322C, strain KRE1, stronger effect = lower value 0.984 | S. cerevisiae deletion strains, locus YNR049C, strain mso1, stronger effect = lower value 0.987 | S. cerevisiae deletion strains, locus YOL006C, strain TOP1, stronger effect = lower value 0.915 | S. cerevisiae deletion strains, locus YOL012C, strain htz1 0.605 | S. cerevisiae deletion strains, locus YOL147C, strain pex11, stronger effect = lower value 0.985 | S. cerevisiae deletion strains, locus YOR001W, strain rrp6, stronger effect = lower value 0.907 | S. cerevisiae deletion strains, locus YOR061W, strain CKA2, stronger effect = lower value 0.994 | S. cerevisiae deletion strains, locus YOR069W, strain VPS5, stronger effect = lower value 0.998 | S. cerevisiae deletion strains, locus YOR070C, strain gyp1, stronger effect = lower value 0.966 | S. cerevisiae deletion strains, locus YOR080W, strain dia2, stronger effect = lower value 0.967 | S. cerevisiae deletion strains, locus YOR083W, strain WHI5, stronger effect = lower value 0.954 | S. cerevisiae deletion strains, locus YOR106W, strain vam3, stronger effect = lower value 0.972 | S. cerevisiae deletion strains, locus YOR136W, strain idh2, stronger effect = lower value 0.931 | S. cerevisiae deletion strains, locus YOR144C, strain elg1, stronger effect = lower value 0.958 | S. cerevisiae deletion strains, locus YOR184W, strain ser1, stronger effect = lower value 0.946 | S. cerevisiae deletion strains, locus YOR231W, strain MKK1, stronger effect = lower value 0.982 | S. cerevisiae deletion strains, locus YOR265W, strain rbl2, stronger effect = lower value 0.98 | S. cerevisiae deletion strains, locus YOR270C, strain vph1, stronger effect = lower value 0.851 | S. cerevisiae deletion strains, locus YOR290C, strain snf2, stronger effect = lower value 0.971 | S. cerevisiae deletion strains, locus YOR316C, strain cot1, stronger effect = lower value 0.962 | S. cerevisiae deletion strains, locus YPL051W, strain arl3, stronger effect = lower value 0.959 | S. cerevisiae deletion strains, locus YPL055C, strain LGE1, stronger effect = lower value 0.938 | S. cerevisiae deletion strains, locus YPL078C, strain atp4, stronger effect = lower value 0.984 | S. cerevisiae deletion strains, locus YPL106C, strain sse1, stronger effect = lower value 0.895 | S. cerevisiae deletion strains, locus YPL240C, strain hsp82, stronger effect = lower value 0.953 | S. cerevisiae deletion strains, locus YPL241C, strain CIN2, stronger effect = lower value 1 | S. cerevisiae deletion strains, locus YPL256C, strain CLN2, stronger effect = lower value 0.958 | S. cerevisiae deletion strains, locus YPR119W, strain clb2, stronger effect = lower value 0.978 | S. cerevisiae deletion strains, locus YPR141C, strain kar3, stronger effect = lower value 0.974 | S. cerevisiae deletion strains, locus YPR163C, strain tif3, stronger effect = lower value 0.969 | S. cerevisiae deletion strains, locus YPR167C, strain met16, stronger effect = lower value 0.974 | S. cerevisiae deletion strains, strain wtn01, stronger effect = lower value 0.94 | S. cerevisiae strains, strain wild type, stronger effect = lower value 0.961
active: S. cerevisiae deletion strains, locus YKL009W, strain mrt4, stronger effect = lower value 1.55 [resistant] | S. cerevisiae deletion strains, locus YKL068W, stronger effect = lower value 1.23 [resistant] | S. cerevisiae deletion strains, locus YKL085W, strain MDH1 (second series), stronger effect = lower value 1.3 [resistant] | S. cerevisiae deletion strains, locus YKL085W, strain MDH1, stronger effect = lower value 1.3 [resistant] | S. cerevisiae deletion strains, locus YKR001C, strain vps1, stronger effect = lower value 0.855 | S. cerevisiae deletion strains, locus YLR113W, strain HOG1, stronger effect = lower value 0.673 | S. cerevisiae deletion strains, locus YNL271C, strain bni1, stronger effect = lower value 0.907 | S. cerevisiae deletion strains, locus YNL298W, strain CLA4, stronger effect = lower value 0.869 | S. cerevisiae deletion strains, locus YNR052C, strain pop2, stronger effect = lower value 0.914

Source: PubChem BioAssay AID1159580 (chemical genetic matrix, 2015)
